Assay [1] is described as follows: inhibitors of TNFa-induced NFkB p65 translocation, primary screen, imaging, HUVEC, MLSMR starter and 10KST1 sets (AID 438;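 active = inhibition above 20% together with a positive visual image hit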;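 also: compound added about 3h40 before a 20 min TNFalpha stimulation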;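 as to inhibition: signal is the nuclear over cytoplasmic p65 intensity ratio per well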). The following applies: HUVEC TNFa-induced p65 nuclear translocation; cell count: measured here: nuclei count (cytotoxicity indicator), at 2.08 µM; inhibition: at 2 µM, stronger effect = higher value, 0% TNFa-plus-vehicle, 100% no-TNFa wells.
Assay [2] is described as follows: reduction of polyQ htt aggregates in cells – imaging, exon1htt(103Q)mCFP cells, high-content imaging, primary screen (AID 483;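 active = visual image review flags a hit and inhibition of aggregation exceeds 20%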;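 also: compound exposure lasted 3 days before fixation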;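 as to nuclei count: percent of the per-plate median nuclei count of sample wells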). To be noted: exon1htt(103Q)mCFP cell line, aggregate imaging, at 2 µM; inhibition of aggregation: stronger effect = higher value; nuclei count: measured here: cell count, toxicity.
A short description of assay [3]: endothelial E-selectin expression blockers – imaging, HUVEC, immunofluorescence, MLSMR starter and 10KST1 sets, primary screen (AID 487;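 active = visually confirmed hit in the image check and inhibition above 20%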;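 as to inhibition: signal is fraction of cell area covered by stained E-selectin grains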;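 as to nuclei count: 100% = median nuclei count of all wells on the same plate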). The following applies: HUVEC TNFalpha-induced E-selectin immunofluorescence imaging, at 2 µM; inhibition: stronger effect = higher value; nuclei count: measured here: cell number, toxicity.
The target in assay [4] is Voltage-gated potassium channel subunit beta-2 (Rattus norvegicus) (UniProt P62483). Kind of assay: inhibitors of rat Kvbeta2 reductase activity – biochemical, NADPH fluorescence, primary screen (AID 622;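 active = fluorescence slope higher than the sample average by over 3 SD, cut at about -0.22 in these data, passing the limit was not always enough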;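 also: slope of raw intensity against log time taken from 70 to 1610 s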). To be noted: recombinant KvBeta, 4-cyanobenzaldehyde reduction, at 10 µM, stronger effect = higher value.
Voltage-gated potassium channel subunit beta-2 (Rattus norvegicus), sequence (P62483 whole entry, looked up): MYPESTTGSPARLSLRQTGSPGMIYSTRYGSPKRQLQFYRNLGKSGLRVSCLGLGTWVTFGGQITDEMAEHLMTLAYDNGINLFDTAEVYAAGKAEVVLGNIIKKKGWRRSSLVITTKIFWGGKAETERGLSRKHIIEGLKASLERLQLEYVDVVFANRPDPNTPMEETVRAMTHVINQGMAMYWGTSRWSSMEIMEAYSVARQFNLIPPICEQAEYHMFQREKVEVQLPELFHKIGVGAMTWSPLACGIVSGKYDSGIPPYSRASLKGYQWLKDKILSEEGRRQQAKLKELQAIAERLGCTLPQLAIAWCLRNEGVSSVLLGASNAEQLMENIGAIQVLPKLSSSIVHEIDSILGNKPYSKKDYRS
For assay [5] the target is unchanged. As to the kind of experiment: enhancers of rat Kvbeta2 NADPH turnover – biochemical, NADPH fluorescence, primary screen (AID 623;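 active = NADPH fluorescence slope more negative than the mean of all samples by about 3 SD, 99.7% confidence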;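 also: fluorescence intensity change per second fitted from 20 to 320 s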). The following applies: Recombinant KvBeta, NADPH fluorescence decrease slope, 10 min; at 10 µM; stronger effect = lower value.
Assay [6] addresses Alpha-2C adrenergic receptor (Homo sapiens) (UniProt P18825). Kind of assay: compounds altering alpha2C-coupled GIRK flux – cell-based, HEK293 alpha2C/GIRK1/2, thallium flux, primary screen (AID 624;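 active = fluorescence slope after compound addition differing from the mean of all screened samples at 99.7% confidence, in either direction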;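 also: slope of fluorescence ratio to pre-addition baseline per second over 15 to 24 s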). To be noted: thallium flux BTC fluorescence, at 10 µM, actives lie on both sides.
A short description of assay [7]: blockers of RIG-like receptor reporter activation – cell-based, Sendai virus stimulus, luciferase, 10K MLSCN set, TLR/RLR signaling modifier project, primary screen (AID 602276;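 active = inhibition at or above 50% at 10 µM; inactive = inhibition below 50%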;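 also: firefly luciferase from ISG56 promoter only with Renilla not read in this screen; 0% = Sendai virus plus DMSO and 100% = medium plus DMSO without virus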). To be noted: HEK293 RL24 IRF3 luciferase reporter, at 10 µM, stronger effect = higher value.
Assay [8] can be described thus: TLR3 IRF3 reporter activation blockers – cell-based, poly I:C stimulus, luciferase, 10K MLSCN set, primary screen (AID 602277). The following applies: HEK293-TLR3 RL24 IRF3 luciferase reporter, at 10 µM, stronger effect = higher value.

Structures are written as SMILES. Activity calls are given as the source filed them.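 The calls were made as follows, unless noted: active = inhibition of the reporter signal at or above 50%; inactive = inhibition below 50%.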

Alpha-2C adrenergic receptor (Homo sapiens), sequence (P18825 whole entry, looked up): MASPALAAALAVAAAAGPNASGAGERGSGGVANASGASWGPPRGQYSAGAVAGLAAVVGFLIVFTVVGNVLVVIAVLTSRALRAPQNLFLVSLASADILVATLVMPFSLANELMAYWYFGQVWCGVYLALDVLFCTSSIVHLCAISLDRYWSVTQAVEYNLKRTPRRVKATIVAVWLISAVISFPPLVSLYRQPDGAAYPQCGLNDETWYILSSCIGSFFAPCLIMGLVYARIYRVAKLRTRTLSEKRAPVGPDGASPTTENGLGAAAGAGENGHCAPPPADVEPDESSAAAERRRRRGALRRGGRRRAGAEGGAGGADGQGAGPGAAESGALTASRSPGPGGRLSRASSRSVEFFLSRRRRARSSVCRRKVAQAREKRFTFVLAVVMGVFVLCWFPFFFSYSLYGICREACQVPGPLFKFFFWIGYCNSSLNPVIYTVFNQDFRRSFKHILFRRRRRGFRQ

As a reminder, the inhibition is the drop in the measured response relative to a control, in per cent. On to `NC(=O)C1CCN(C(=S)c2cccs2)CC1`, for which, in assay [1], the cell count is 759. The inhibition in assay [1] is 3.9% (inactive); in assay [3], -69.5% (inactive); in assay [7], 19.1% (inactive); in assay [8] it was 30.8% (inactive). For the same compound, the inhibition of aggregation in assay [2] was 12.1% (inactive). Besides, the nuclei count worked out at 105% in assay [2] and 107% in assay [3]. Also, the fluorescence slope in assay [4] was -0.49 (inactive). The NADPH fluorescence slope in assay [5] was -1.4e-06 (inactive). Moreover, in assay [6], the slope was 0.00525 (inactive).

Regarding `Cc1ccc2c(c1)C1CCCC3C1N2CC(=O)N3Cc1ccccc1` (centres undefined), the cell count in assay [1] stood at 331. Moreover, the inhibition in assay [1] is -7.1% (inactive); in assay [3], -136% (inactive); in assay [7], 7.59% (inactive); in assay [8], -11.1% (inactive). Further, in assay [2], the inhibition of aggregation was -7.3% (inactive). Moreover, the nuclei count in assay [2] was determined as 81.8%; in assay [3], 131%. Further, the fluorescence slope in assay [4] was -0.498 (inactive). Besides, in assay [5], the NADPH fluorescence slope was -3.8e-05 (inactive). The slope in assay [6] is 0.00336 (inactive).

Take `COc1ccc(C2(C(=O)N3CCCC3)CCOCC2)cc1OC`: in assay [1], the cell count was determined as 352. The inhibition was 5.5% (inactive) in assay [1], 30.4% (inactive) in assay [3], 2.28% (inactive) in assay [7] and 15.1% (inactive) in assay [8]. For the same compound, the inhibition of aggregation in assay [2] is -9.9% (inactive). In addition, the nuclei count in assay [2] is 97.5%; in assay [3], 111%. Moreover, the fluorescence slope in assay [4] was -0.341 (inactive). In addition, in assay [5], the NADPH fluorescence slope is -1.4e-05 (inactive). In addition, in assay [6], the slope was 0.00553 (inactive).

Take `Cc1ccc2nc(-c3ccccn3)cc(C(=O)N3CCN(c4ncccn4)CC3)c2c1`: in assay [1], the cell count worked out at 367. For the same compound, the inhibition in assay [1] was -5.9% (inactive); in assay [3], 6% (inactive); in assay [7], 4.96% (inactive); in assay [8], 8.03% (inactive). In addition, the inhibition of aggregation in assay [2] was 0% (inactive). In addition, the nuclei count was determined as 107% in assay [2] and 115% in assay [3]. Moreover, the fluorescence slope in assay [4] is -0.346 (inactive). Moreover, the NADPH fluorescence slope in assay [5] was -5.1e-05 (inactive). Also, the slope in assay [6] is 0.00536 (inactive).

Take `COc1cccc(/C=N/n2cnnc2)c1OCc1ccccc1`: the cell count in assay [1] worked out at 473. The inhibition in assay [1] is -2.6% (inactive); in assay [3], 2.5% (inactive); in assay [7], 20.5% (inactive); in assay [8], 12.5% (inactive). Also, the inhibition of aggregation in assay [2] was -7% (inactive). Further, the nuclei count in assay [2] was determined as 104%; in assay [3] it was 109%. In addition, the fluorescence slope in assay [4] is -0.448 (inactive). The NADPH fluorescence slope in assay [5] is 1.1e-05 (inactive). The slope in assay [6] was 0.00389 (inactive).

In the case of `CC(C)(C)Cc1nc(-c2ccccn2)no1`, the cell count in assay [1] was 379. Besides, the inhibition in assay [1] was 0.8% (inactive); in assay [3], -71.1% (inactive); in assay [7], -5.86% (inactive); in assay [8], -18.2% (inactive). For the same compound, the inhibition of aggregation in assay [2] is -13.5% (inactive). The nuclei count in assay [2] was determined as 109%; in assay [3], 115%. In assay [4], the fluorescence slope is -0.44 (inactive). For the same compound, the NADPH fluorescence slope in assay [5] is -2.3e-05 (inactive). Further, the slope in assay [6] was 0.00439 (inactive).

`CN(C1CCS(=O)(=O)C1)S(=O)C12CC3CC(CC(C3)C1)C2` (centres undefined): the cell count in assay [1] was 150. The inhibition in assay [1] is 23.1% (inactive); in assay [3], 1.8% (inactive); in assay [7], -4.43% (inactive); in assay [8] it was 99.5% (active). Besides, the inhibition of aggregation in assay [2] was -16% (inactive). Also, the nuclei count in assay [2] is 98%; in assay [3] it was 95.7%. For the same compound, the fluorescence slope in assay [4] is -0.533 (inactive). In assay [5], the NADPH fluorescence slope was -3.6e-05 (inactive). For the same compound, the slope in assay [6] was 0.00528 (inactive).

For the compound `O=C(Nc1cnn(Cc2ccc(Cl)cc2Cl)c1)c1noc2c1CCCC2`, the cell count in assay [1] came to 510. In addition, the inhibition is -7.6% (inactive) in assay [1], -22.8% (inactive) in assay [3], -3.18% (inactive) in assay [7] and -25.5% (inactive) in assay [8]. In addition, in assay [2], the inhibition of aggregation is 33.3% (active). In addition, the values for the nuclei count in assay [2] and in assay [3] were 57.6% and 99.5%, respectively. For the same compound, the fluorescence slope in assay [4] was -0.569 (inactive). In assay [5], the NADPH fluorescence slope was -2.6e-05 (inactive). The slope in assay [6] was 0.00522 (inactive).

Take `Cc1cccc(NC(=O)c2ccc3ccccc3n2)n1`: the cell count in assay [1] is 408. In addition, the inhibition in assay [1] is -4.5% (inactive); in assay [3], -50.9% (inactive); in assay [7] it was -11.1% (inactive); in assay [8] it was -91.5% (inactive). Further, in assay [2], the inhibition of aggregation is 0.8% (inactive). The nuclei count was 86.6% in assay [2] and 95.8% in assay [3]. Besides, the fluorescence slope in assay [4] is -0.303 (inactive). The NADPH fluorescence slope in assay [5] is -1.5e-05 (inactive). Moreover, the slope in assay [6] was 0.0061 (inactive).

On to `CCCC1(C(=O)OC)NC(c2cc(OC)c(OC)c(OC)c2)C2C(=O)N(CC)C(=O)C21` (centres undefined), for which the cell count in assay [1] came out at 582. Also, the inhibition in assay [1] was 5.5% (inactive); in assay [3], -37.6% (inactive); in assay [7], -10.2% (inactive); in assay [8], 2.76% (inactive). Also, the inhibition of aggregation in assay [2] is 8.1% (inactive). Moreover, the nuclei count is 111% in assay [2] and 110% in assay [3]. For the same compound, the fluorescence slope in assay [4] is -0.48 (inactive). In addition, the NADPH fluorescence slope in assay [5] is 3.3e-05 (inactive). Moreover, the slope in assay [6] is 0.0052 (inactive).

For `CCOc1ccc(C2CC(c3cccc(OC)c3)Nc3nc(N)nn32)cc1` (centres undefined), the cell count in assay [1] was 562. Further, the inhibition was 5.4% (inactive) in assay [1], 36.3% (inactive) in assay [3], -7.71% (inactive) in assay [7] and -1.03% (inactive) in assay [8]. In addition, in assay [2], the inhibition of aggregation is 15.4% (inactive). In addition, the nuclei count came out at 100% in assay [2] and 97.4% in assay [3]. For the same compound, in assay [4], the fluorescence slope was -0.619 (inactive). The NADPH fluorescence slope in assay [5] was 7.9e-07 (inactive). The slope in assay [6] is 0.00629 (inactive).

Regarding `Cc1cccc(-c2nnc(SCC#N)n2-c2cccc(Cl)c2)c1`, the cell count in assay [1] worked out at 651. Moreover, the inhibition in assay [1] was 10.2% (inactive); in assay [3], 66.1% (inactive); in assay [7], 10.9% (inactive); in assay [8], 21.3% (inactive). In addition, the inhibition of aggregation in assay [2] was 0.4% (inactive). Besides, the nuclei count in assay [2] turned out to be 118%; in assay [3], 109%. In assay [4], the fluorescence slope is -0.441 (inactive). Moreover, the NADPH fluorescence slope in assay [5] is -2.1e-05 (inactive). In assay [6], the slope was 0.00584 (inactive).

For the compound `Cc1ccc(S(=O)(=O)N2CCOCC(=O)NCCOCCNC(=O)COCC2)cc1`, in assay [1], the cell count worked out at 592. The inhibition in assay [1] is 2.1% (inactive); in assay [3], -89.9% (inactive); in assay [7], 9.52% (inactive); in assay [8], 9.55% (inactive). The inhibition of aggregation in assay [2] was -15.3% (inactive). The figures for the nuclei count in assay [2] and in assay [3] were 116% and 108%, respectively. In addition, the fluorescence slope in assay [4] was -0.622 (inactive). In assay [5], the NADPH fluorescence slope was -2.4e-05 (inactive). In addition, the slope in assay [6] was 0.00426 (inactive).

For the compound `Cc1ccc(NC(=O)C2CCCN(S(=O)(=O)c3cnc[nH]3)C2)cc1F` (centres undefined), the cell count in assay [1] worked out at 521. Moreover, the inhibition is 0.9% (inactive) in assay [1], -108% (inactive) in assay [3], 22.4% (inactive) in assay [7] and 21.8% (inactive) in assay [8]. In addition, in assay [2], the inhibition of aggregation is 7.3% (inactive). Besides, the nuclei count in assay [2] is 99.9%; in assay [3] it was 126%. Besides, the fluorescence slope in assay [4] is -0.521 (inactive). Also, the NADPH fluorescence slope in assay [5] is -4.2e-05 (inactive). Moreover, the slope in assay [6] is 0.00688 (inactive).
